# Data reported in the supplement of paper PMC11732987, “Enantioselective OTUD7B fragment discovery through chemoproteomics screening and high-throughput optimisation” (Communications Chemistry, 2025).
# Values without a mark were called inactive.
# Assays:
# Assay in all cases: log2 ratio of Biotin-Ahx-Ub-VS probe labelling (fragment/DMSO); higher = less target engagement (more negative = stronger competition), active = hit call of the paper (q ≤ 0.05, log2 ratio ≤ -1)
# Conditions in all cases: compound concentration: 200 uM; treatment time: 3 h
# OTUD6B = biological target: T1, OTUD6B (UniProt Q8N6M0)
# T1 sequence (whole entry): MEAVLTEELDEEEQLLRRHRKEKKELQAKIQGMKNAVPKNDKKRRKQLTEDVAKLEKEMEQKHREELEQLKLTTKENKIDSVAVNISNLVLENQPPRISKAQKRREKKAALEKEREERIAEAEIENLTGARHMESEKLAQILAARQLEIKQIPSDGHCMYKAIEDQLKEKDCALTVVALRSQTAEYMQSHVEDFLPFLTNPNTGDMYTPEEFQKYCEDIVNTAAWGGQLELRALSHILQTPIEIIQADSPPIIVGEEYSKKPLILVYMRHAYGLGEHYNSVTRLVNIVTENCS
# How it was run: (§1)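 In triplicate, 495 µg of HEK293T lysate per sample was incubated with fragment at 200 µM or vehicle for 3 h. Biotin-Ahx-Ub-VS was then added to 0.5 µM final for 1 h, and labelled DUBs were captured with NeutrAvidin, digested with LysC and trypsin, and measured by diaPASEF LC-MS/MS. Data are average log2 fragment/vehicle ratios by unpaired t-test from global-median-normalised Spectronaut label-free quantities, restricted to proteins with ≥2 unique peptides.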
# OTUD7B = biological target: T2, OTUD7B (UniProt Q6GQQ9)
# T2 sequence (whole entry): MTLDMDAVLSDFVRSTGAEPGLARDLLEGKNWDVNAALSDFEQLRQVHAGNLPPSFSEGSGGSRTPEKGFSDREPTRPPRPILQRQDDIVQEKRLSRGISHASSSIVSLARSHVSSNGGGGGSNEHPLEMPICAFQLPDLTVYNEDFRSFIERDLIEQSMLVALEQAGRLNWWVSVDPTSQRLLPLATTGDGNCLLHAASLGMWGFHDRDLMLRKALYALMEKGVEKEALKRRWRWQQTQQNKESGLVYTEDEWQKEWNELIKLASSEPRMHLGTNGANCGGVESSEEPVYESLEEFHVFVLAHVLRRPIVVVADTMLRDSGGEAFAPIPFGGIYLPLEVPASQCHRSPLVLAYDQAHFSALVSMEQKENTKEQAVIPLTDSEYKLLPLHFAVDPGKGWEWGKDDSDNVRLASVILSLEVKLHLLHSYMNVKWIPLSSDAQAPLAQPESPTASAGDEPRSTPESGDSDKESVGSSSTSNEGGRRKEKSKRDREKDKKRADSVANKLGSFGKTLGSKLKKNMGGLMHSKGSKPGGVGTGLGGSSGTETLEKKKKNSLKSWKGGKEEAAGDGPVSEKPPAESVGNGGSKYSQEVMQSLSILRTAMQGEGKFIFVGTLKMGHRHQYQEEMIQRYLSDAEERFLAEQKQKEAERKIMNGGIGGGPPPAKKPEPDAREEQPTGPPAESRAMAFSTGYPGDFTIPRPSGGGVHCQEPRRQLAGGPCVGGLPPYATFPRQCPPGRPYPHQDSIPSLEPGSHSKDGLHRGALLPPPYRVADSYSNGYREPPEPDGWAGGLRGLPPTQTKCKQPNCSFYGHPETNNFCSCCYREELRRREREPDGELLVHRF
# How it was run: as §1
# PRPF8 = PRPF8 (UniProt Q6P2Q9)
# How it was run: as §1
# PSMD7 = biological target: T3, PSMD7 (UniProt P51665)
# T3 sequence (whole entry): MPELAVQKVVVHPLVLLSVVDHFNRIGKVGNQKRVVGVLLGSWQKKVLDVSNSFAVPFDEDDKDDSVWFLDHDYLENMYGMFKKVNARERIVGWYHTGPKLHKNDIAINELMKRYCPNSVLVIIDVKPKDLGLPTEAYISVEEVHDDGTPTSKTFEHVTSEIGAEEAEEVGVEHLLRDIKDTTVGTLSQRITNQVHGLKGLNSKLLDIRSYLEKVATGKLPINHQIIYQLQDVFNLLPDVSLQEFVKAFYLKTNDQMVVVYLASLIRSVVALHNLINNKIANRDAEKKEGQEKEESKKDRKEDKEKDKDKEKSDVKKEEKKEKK
# How it was run: as §1
# UCHL1 = UCHL1 (UniProt P09936)
# How it was run: as §1
# UCHL3 = biological target: T4, UCHL3 (UniProt P15374)
# T4 sequence (whole entry): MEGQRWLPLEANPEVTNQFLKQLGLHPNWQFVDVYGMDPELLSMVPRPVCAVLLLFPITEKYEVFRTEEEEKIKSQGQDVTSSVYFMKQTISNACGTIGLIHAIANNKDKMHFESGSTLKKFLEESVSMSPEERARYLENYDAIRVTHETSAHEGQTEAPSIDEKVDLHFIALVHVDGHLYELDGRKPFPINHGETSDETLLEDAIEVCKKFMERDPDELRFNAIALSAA
# How it was run: as §1
# UCHL5 = biological target: T5, UCHL5 (UniProt Q9Y5K5)
# T5 sequence (whole entry): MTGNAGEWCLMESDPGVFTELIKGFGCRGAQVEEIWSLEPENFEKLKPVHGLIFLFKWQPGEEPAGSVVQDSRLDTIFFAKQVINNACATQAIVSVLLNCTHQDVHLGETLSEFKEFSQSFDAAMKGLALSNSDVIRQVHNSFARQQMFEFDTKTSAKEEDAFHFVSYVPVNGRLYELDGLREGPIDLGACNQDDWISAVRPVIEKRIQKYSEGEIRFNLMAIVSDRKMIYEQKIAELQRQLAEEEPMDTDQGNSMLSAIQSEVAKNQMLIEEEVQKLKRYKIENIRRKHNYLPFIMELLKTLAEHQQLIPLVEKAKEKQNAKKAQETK
# How it was run: as §1
# USP10 = USP10 (UniProt Q14694)
# How it was run: as §1
# USP15 = biological target: T6, USP15 (UniProt Q9Y4E8)
# T6 sequence (whole entry): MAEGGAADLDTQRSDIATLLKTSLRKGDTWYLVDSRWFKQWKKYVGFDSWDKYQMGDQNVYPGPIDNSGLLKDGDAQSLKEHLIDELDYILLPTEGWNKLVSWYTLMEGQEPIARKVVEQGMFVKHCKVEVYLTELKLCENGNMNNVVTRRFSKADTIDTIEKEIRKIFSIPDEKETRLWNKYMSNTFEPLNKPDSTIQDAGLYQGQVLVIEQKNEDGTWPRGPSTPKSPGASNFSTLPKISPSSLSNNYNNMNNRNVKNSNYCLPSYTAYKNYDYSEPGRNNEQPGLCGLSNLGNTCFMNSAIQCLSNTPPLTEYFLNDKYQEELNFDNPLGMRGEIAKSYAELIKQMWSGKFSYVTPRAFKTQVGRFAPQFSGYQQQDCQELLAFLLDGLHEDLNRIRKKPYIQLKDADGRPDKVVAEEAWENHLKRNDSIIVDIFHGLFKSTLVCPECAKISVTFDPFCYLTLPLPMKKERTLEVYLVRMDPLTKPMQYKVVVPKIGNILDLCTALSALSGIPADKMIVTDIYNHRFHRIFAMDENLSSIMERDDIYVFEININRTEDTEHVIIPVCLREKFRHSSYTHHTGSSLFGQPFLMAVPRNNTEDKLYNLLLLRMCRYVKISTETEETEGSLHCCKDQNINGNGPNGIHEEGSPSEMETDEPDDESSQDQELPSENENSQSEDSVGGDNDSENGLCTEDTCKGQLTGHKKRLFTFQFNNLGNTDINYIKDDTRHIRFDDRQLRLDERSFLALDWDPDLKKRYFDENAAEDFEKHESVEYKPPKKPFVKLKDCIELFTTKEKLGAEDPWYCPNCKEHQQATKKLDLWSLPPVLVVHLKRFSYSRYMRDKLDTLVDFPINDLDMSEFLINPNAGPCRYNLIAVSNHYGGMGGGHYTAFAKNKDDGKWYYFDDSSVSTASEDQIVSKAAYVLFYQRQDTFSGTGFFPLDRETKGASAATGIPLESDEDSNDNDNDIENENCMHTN
# How it was run: as §1
# USP16 = USP16 (UniProt Q9Y5T5)
# How it was run: as §1
# Chain of USP16 (Q9Y5T5 whole entry, looked up): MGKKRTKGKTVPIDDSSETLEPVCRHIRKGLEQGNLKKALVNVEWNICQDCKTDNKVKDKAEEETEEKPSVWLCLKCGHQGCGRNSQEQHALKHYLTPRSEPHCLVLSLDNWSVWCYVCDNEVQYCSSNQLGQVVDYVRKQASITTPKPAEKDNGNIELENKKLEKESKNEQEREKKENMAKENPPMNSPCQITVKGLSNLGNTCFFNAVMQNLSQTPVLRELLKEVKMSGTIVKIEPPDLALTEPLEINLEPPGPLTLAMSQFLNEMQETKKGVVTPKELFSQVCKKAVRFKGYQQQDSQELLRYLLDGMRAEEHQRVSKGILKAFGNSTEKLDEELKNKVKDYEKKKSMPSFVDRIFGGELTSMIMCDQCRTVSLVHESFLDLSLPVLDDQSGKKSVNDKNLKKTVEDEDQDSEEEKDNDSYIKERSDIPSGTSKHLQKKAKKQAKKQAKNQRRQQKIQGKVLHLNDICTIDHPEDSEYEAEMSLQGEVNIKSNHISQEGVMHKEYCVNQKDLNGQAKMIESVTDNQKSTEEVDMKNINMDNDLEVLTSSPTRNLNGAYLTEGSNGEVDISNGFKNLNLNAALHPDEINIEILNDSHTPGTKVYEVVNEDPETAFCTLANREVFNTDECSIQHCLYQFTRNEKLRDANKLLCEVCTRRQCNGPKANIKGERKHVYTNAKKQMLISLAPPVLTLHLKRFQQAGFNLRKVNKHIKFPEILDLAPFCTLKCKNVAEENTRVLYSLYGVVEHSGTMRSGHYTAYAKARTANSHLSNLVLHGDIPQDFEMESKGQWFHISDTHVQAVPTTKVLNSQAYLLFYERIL
# Chain of USP10 (Q14694 whole entry): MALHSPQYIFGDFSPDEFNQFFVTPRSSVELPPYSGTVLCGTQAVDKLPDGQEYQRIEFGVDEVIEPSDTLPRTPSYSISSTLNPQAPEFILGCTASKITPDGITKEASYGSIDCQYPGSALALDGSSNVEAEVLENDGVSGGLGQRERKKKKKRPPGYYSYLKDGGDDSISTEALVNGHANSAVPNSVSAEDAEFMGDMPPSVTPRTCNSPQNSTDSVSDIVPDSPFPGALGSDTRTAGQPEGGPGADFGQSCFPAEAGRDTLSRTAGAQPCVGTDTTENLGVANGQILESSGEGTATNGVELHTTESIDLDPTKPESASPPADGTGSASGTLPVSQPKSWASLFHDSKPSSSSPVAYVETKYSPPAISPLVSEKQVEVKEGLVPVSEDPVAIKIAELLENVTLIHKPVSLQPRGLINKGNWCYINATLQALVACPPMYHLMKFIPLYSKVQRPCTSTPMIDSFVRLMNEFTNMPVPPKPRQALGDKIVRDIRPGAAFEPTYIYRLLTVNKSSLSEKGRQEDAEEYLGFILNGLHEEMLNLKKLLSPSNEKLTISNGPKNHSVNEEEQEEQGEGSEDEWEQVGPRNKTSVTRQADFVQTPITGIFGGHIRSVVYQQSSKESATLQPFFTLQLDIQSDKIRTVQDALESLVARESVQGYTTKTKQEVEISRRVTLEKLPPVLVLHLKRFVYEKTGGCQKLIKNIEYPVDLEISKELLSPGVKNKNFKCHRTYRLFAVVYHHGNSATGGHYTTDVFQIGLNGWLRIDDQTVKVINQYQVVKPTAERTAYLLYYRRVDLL
# Chain of UCHL1 (P09936 whole entry, looked up): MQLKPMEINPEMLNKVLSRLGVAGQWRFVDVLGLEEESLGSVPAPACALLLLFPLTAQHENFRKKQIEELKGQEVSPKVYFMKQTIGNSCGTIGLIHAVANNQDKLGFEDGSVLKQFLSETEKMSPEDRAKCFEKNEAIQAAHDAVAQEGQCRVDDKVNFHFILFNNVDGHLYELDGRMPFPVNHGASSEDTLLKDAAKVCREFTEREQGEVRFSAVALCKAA
smiles,measurement,setting,value
CCN1C(=O)C2CN(C(=O)CCl)CCN2C1=O (stereo not given),log2 ratio of Biotin-Ahx-Ub-VS probe labelling,OTUD6B,-0.0446
same,log2 ratio of Biotin-Ahx-Ub-VS probe labelling,OTUD7B,-0.649
same,log2 ratio of Biotin-Ahx-Ub-VS probe labelling,PRPF8,0.0726
same,log2 ratio of Biotin-Ahx-Ub-VS probe labelling,PSMD7,0.0575
same,log2 ratio of Biotin-Ahx-Ub-VS probe labelling,UCHL1,-1.56 (active)
same,log2 ratio of Biotin-Ahx-Ub-VS probe labelling,UCHL3,0.629
same,log2 ratio of Biotin-Ahx-Ub-VS probe labelling,UCHL5,-0.0935
same,log2 ratio of Biotin-Ahx-Ub-VS probe labelling,USP10,-0.0852
same,log2 ratio of Biotin-Ahx-Ub-VS probe labelling,USP15,-0.265
same,log2 ratio of Biotin-Ahx-Ub-VS probe labelling,USP16,-0.656
